# Results filed as inconclusive are left out. A number with no mark means an inactive call. The source made the active and inactive calls. The call rests on the fitted dose curve; in most records, active means well fitted activation curve with a large enough effect; inconclusive means small, poorly fitted or top-dose-only effect; inactive means no such curve, though single readings can be large or run the other way.
# Target: Rap guanine nucleotide exchange factor 4 (Homo sapiens) (UniProt Q8WZA2)
# Sequence (Q8WZA2 whole entry, looked up): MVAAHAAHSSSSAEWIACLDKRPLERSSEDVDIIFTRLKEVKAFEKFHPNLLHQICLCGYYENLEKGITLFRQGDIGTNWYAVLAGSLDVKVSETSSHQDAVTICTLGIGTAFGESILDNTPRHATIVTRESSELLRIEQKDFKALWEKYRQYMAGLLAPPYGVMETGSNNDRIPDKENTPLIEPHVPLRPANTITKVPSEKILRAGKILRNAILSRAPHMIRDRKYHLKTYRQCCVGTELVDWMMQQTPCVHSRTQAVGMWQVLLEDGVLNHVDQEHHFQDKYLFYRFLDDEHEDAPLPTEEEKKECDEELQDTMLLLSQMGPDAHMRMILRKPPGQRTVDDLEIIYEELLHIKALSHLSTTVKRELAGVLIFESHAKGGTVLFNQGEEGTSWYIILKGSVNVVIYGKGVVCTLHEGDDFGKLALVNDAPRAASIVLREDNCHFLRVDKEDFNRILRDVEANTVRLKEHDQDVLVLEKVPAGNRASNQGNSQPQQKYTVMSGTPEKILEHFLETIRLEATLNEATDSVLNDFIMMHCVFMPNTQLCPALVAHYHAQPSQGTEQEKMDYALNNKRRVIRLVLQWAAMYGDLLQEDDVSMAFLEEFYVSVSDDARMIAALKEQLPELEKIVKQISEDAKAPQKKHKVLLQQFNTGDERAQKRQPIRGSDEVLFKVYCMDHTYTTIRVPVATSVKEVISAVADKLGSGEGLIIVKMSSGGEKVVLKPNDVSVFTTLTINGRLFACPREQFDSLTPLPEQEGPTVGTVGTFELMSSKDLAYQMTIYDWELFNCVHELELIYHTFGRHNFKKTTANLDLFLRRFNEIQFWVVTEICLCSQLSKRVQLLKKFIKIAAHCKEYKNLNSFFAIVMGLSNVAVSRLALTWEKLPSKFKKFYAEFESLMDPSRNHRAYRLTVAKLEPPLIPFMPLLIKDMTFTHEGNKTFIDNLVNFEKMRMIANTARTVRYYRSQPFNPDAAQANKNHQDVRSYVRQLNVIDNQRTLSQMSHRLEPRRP
# Experiment: Confirmatory qHTS for agonist of cAMP-regulated guanine nucleotide exchange factor 4 (EPAC2) (AID 1645884);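 further: nucleotide exchange releases bodipy-GDP from Rap1 and this lowers its fluorescence; nearly all actives have a fitted effect of over 65% in size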
# Settings: EPAC2 GEF activity, Rap1B-BODIPY-GDP fluorescence; series mostly up to 154 µM; activation: at the top concentration
# On the % scale 0 is the no-effect control and ±100 the full control effect; potency means the concentration at half of the fitted maximal effect.
Compound,Potency,activation
Nc1ccc2nonc2c1[N+](=O)[O-],112 µM (active),–
O=[N+]([O-])c1ccc(N2CCOCC2)c2c1no[n+]2[O-],–,-200%
Cn1cccc1/C=C1\C(=O)NC(=O)N(Cc2ccccc2)C1=O,–,2.91%
Cn1cc(/C=C2\C(=O)NC(=O)N(c3ccccc3)C2=O)c2ccccc21,112 µM (active),–
CC(C)=CCCC1(C)C=Cc2c(O)c3c(c(CC=C(C)C)c2O1)OC12C(=CC4CC1C(C)(C)OC2(C/C=C(/C)C(=O)O)C4=O)C3=O (centres undefined),–,-23.3%
O=c1[nH]c(=S)n(-c2ccccc2F)c(O)c1C=Nc1ccc(N2CCOCC2)cc1,–,"4.59% [at 17.1 µM, percent relative to cAMP agonist control]"
Cc1cc(/C=C2\C(=O)NC(=O)N(Cc3ccccc3Cl)C2=O)c(C)n1-c1ccc(C(=O)O)cc1,–,"-9.15% [at 17.1 µM, percent relative to cAMP agonist control]"
O=C1CN=C(c2ccccc2)c2cc(Cl)ccc2N1Cc1ccc(Cl)cc1,–,"21.1% [at 83.8 µM, percent relative to cAMP agonist control]"
CC(c1ccccc1)(c1ccccc1)c1ccncc1,–,"0% [at 17.1 µM, percent relative to cAMP agonist control]"
O=C1NC(=O)N(Cc2ccccc2)C(=O)/C1=C\C=C\c1ccco1,–,"12.1% [at 17.1 µM, percent relative to cAMP agonist control]"
O=[N+]([O-])c1ccc(N2CCCCCC2)c2nonc12,100 µM (active),–
CCCCOC(=O)c1ccccc1C(=O)OCCCC,–,-10.7%
COC1C(OC(=O)c2ccc(C)[nH]2)C(O)C(Oc2ccc3c(O)c(NC(=O)c4ccc(O)c(CC=C(C)C)c4)c(=O)oc3c2Cl)OC1(C)C (centres undefined),–,-46.2%
CCCNC1=C(C)C(=O)C2=C(C1=O)C(COC(N)=O)[C@]1(OC)C3NC3CN21 (some centres undefined),–,-12.5%
O=c1[nH]c(=O)n(-c2cccc(F)c2)c(O)c1/C=C1\C=Nc2ccccc21,–,-63.1%
O=C1NC(=O)N(Cc2ccco2)C(=O)/C1=C\c1cccn1CCOc1ccc(Cl)cc1,–,"1.56% [at 17.1 µM, percent relative to cAMP agonist control]"
Cc1cccc(CN2C(=O)CN=C(c3ccccc3)c3ccccc32)c1,–,"-7.4% [at 83.8 µM, percent relative to cAMP agonist control]"

Compound,Potency,activation
COc1cccc(C(c2nnnn2C2CCCCC2)N2CCC3(CC2)C(=O)NCN3c2ccccc2)c1OC (centres undefined),–,-6.2%
COc1cccc(N2C(=O)NC(=O)/C(=C\c3cn(C)c4ccccc34)C2=O)c1,100 µM (active),–
COC1C(C)OC(OC2CC(C)(O)Cc3cc4c(c(O)c32)C(=O)c2c(O)cc3c(c2C4=O)OC2OC3(C)C(O)C(N(C)C)C2O)C(OC)C1(C)OC (centres undefined),–,"18.7% [at 17.1 µM, percent relative to cAMP agonist control]"
Cc1cc2ccccn2c1C(C[N+](=O)[O-])c1c(F)cccc1Cl (centres undefined),–,7.01%
Cc1ccccc1OCC(=O)N1CCN(CCc2ccccn2)CC1,–,"-0.409% [at 83.8 µM, percent relative to cAMP agonist control]"
Cc1cccc(-c2nc(CN3C(=O)CN=C(c4ccccc4)c4ccccc43)c(C)o2)c1,–,"-7.86% [at 83.8 µM, percent relative to cAMP agonist control]"
CC(C)CCn1c(=O)c(C(=O)Nc2ccccc2S(N)(=O)=O)c(O)c2ccccc21,–,-15%
COc1ccc(CN2C(=O)NC(=O)/C(=C\c3ccco3)C2=O)cc1,–,-9.01%
CN1/C(=C\C=C2C(=O)NC(=S)NC2=O)C(C)(C)c2ccccc21,100 µM (active),–
COCCNC(=O)Cn1cc(/C=C2\C(=O)NC(=O)N(c3ccccc3F)C2=O)c2ccccc21,–,0%
Nc1cc(Cl)c2nonc2c1[N+](=O)[O-],–,"5.26% [at 17.1 µM, percent relative to cAMP agonist control]"
Cc1ccc(-n2c(O)c(C=NCc3ccco3)c(=O)[nH]c2=S)cc1C,–,14.9%
CCOC(=O)[C@]12Cc3cc(Cl)ccc3[C@H]1N(C(C)C)C(=O)c1ccccc12,–,14.4%
Nc1ccc2ccc3cccc[n+]3c2c1,100 µM (active),–
CC(C)N1C(=O)/C(=C/C=C/c2ccco2)C(=O)N(Cc2ccco2)C1=O,–,"13% [at 17.1 µM, percent relative to cAMP agonist control]"
O=c1[nH]c(=S)n(-c2ccc(Cl)cc2)c(O)c1C=Nc1ccc(N2CCOCC2)cc1,–,22%
CCCCCC1C(=O)O[C@H](C)[C@@H](NC(=O)c2cccc(NC=O)c2O)C(=O)OC(C)C1OC(=O)CC(C)C (some centres undefined),–,-28.1%
